V-ATPase pH: regulators of yeast V-ATPase proton pumping, primary screen, pHLuorin cytosolic pH fluorescence; S. cerevisiae; response, % at 10 µM; 350,000 compounds, 0.37% hits; AID 504577, 2011; in the data active = response mostly above about 7.3%, no sharp cut-off; inactive = mostly below about 5.4%; also: actives read high
Rtt109 Vps75: inhibitors of C. albicans Rtt109/Vps75 HAT, primary screen, biochemical, ThioGlo CoA-SH fluorescence, plate reader | Histone acetyltransferase RTT109 (Candida albicans (strain SC5314 / ATCC MYA-2876)), … | 330,000 compounds, 0.16% hits | AID 540336, 2011 | purified Rtt109/Vps75, 4 h | inhibition, % at 34.9 µM;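 active = inhibition of at least 50% in every replicate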
DAGLB inh: DAGLB lipase inhibitors, primary screen, biochemical, fluorescence, HTS. HEK293T DAGLB membrane lysate, EnzChek fluorogenic substrate. inhibition, % at 5.17 µM. 340,000 compounds, 0.059% hits. AID 504411, 2011; in the data active = inhibition above about 34%
HDAC3 inh: HDAC3 deacetylase inhibitors, primary screen, biochemical, fluorescence, cell-free homogeneous; 320,000 compounds, 0.15% hits; Histone deacetylase 3 (Homo sapiens), O15379; recombinant HDAC3, fluorogenic peptide/trypsin coupled; inhibition, % at 8.3 µM; in the data active = inhibition above about 26%, passing the limit was not always enough
Target sequence (O15379 whole entry, looked up): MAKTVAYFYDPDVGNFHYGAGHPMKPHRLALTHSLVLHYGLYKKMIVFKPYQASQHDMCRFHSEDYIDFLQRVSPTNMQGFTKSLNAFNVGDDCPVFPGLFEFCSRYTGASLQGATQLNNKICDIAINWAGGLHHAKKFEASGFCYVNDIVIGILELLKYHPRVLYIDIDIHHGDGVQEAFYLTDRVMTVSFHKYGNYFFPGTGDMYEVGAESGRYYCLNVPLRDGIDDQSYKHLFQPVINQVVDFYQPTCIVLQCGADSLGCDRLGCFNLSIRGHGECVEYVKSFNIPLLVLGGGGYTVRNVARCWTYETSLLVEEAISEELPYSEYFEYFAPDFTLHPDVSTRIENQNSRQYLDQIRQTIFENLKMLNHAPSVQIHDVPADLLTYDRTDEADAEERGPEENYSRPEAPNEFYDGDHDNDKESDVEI
MIN6 prolif: inducers of MIN6 beta-cell proliferation, primary screen, ATP luminescence, uHTS; MIN6 cells proliferation, ATPlite luminescence, 48 h; cells starved in 0.2% serum; 100% = growth in 10% serum; proliferation, % at 10 µM; 330,000 compounds, 0.29% hits; AID 2380, 2010;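 active = compounds whose signal lies at least 3.5 SD above the mean of all wells on their plate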
VATPase regulator: yeast V-ATPase proton pumping modulators, confirmation, S. cerevisiae, pH-sensitive GFP, second cherry-pick; shares compounds with V-ATPase pH; S. cerevisiae pHLuorin cytosolic pH, V-ATPase proton transport; response, % at 10 µM; 980 compounds, 2% hits; AID 602197, 2012; in the data active = response above about 24%
Of the large screens only hits and unclear results are named; the others gave an inactive call (follow-up assays come after a bar, where shown). Only some compounds are listed: those with a hit (about 0.96% of all), similar ones and a draw of the others.

CCc1ccc(C(C(=O)NC2CCCC2)N(C(=O)/C=C/C(=O)Nc2cc(C)on2)c2ccccc2C)cc1 (stereo not given)	V-ATPase pH 10 | VATPase regulator inactive
O=C(NCCCN1CCCC1)Nc1ccc(F)cc1	none
Cn1nc(-c2ccccc2)cc1NC(=O)Nc1ccc(C(C)(C)C)cc1	none
CCNc1nnc(CCn2nc(C)c(Br)c2C)s1	V-ATPase pH 17.5 | VATPase regulator inactive
COc1ccc(C(=O)Oc2ccc(C)cc2)cc1S(=O)(=O)N1CCOCC1	none (no result: V-ATPase pH, Rtt109 Vps75, HDAC3 inh, MIN6 prolif)
Cc1ccccc1-c1ccccc1CN1[C@@H](C(C)C)COCCS1(=O)=O	V-ATPase pH 8.8 (no result: HDAC3 inh, MIN6 prolif) | VATPase regulator inactive
Cc1ccc(NC(=O)CSCC(=O)Nc2ccccc2C(=O)N2CCCCC2)cc1	none
O=C(CSc1nnc(CNC(=O)c2cccs2)o1)Nc1cccc(F)c1	none
O=C(COc1cnc2ccccc2n1)NCCC1=CCCCC1	none
CC(C)OP(=O)(OC(C)C)C(NC(=O)c1cccc([N+](=O)[O-])c1)C(N)=O (stereo not given)	none | VATPase regulator inactive
CSc1nc2cc(S(=O)(=O)N3CCOCC3)ccc2s1	V-ATPase pH 19 | VATPase regulator inactive
Cc1cccc(Nc2nc(OCC#N)nc(N(C)C)n2)c1	none
COC(=O)c1sc(S(=O)(=O)N2CCN(CCO)CC2)c(C(=O)OC)c1C	none
COc1ccccc1CN(C)C(=O)CNC(=O)c1cccc(Cl)c1	none (no result: MIN6 prolif)
COC(=O)NC1CCS(=O)(=O)C1 (stereo not given)	none
c1ccc(Cn2nnnc2CN2CCN(Cc3ccc4c(c3)OCO4)CC2)cc1	V-ATPase pH 6.8 | VATPase regulator inactive
CC1=NN(c2nc(N)nc(/C(C#N)=C/c3ccc([N+](=O)[O-])o3)n2)C(C)(C)C1	V-ATPase pH 48 (no result: HDAC3 inh, MIN6 prolif) | VATPase regulator inactive
O=C(NCCNS(=O)(=O)c1ccccc1Cl)c1cc(OCC(F)(F)F)ccc1OCC(F)(F)F	none
CCn1cc(C(=O)N[C@@H](CCSC)C(=O)NCCN2CCOCC2)c(=O)c2cc3c(cc21)OCO3	none
COc1ccc(C2=COc3ccccc3C(=O)N2)cc1	none
O=C(O)Cn1c(-c2ccccn2)nc2ccccc21	none
O=C1CC(=O)OC(c2ccc([N+](=O)[O-])cc2)O1	none (no result: Rtt109 Vps75, HDAC3 inh, MIN6 prolif)
O=C1C2C(C(=O)N1/N=C/c1ccc([N+](=O)[O-])o1)C1C=CC2C12CC2 (stereo not given)	none
COc1ccccc1NC(=O)c1ccc(COc2ccccc2OC)cc1	V-ATPase pH 10.3 | VATPase regulator inactive
COCCN(C(=O)CNC(=O)c1ccco1)C(C(=O)NC1CCCCC1)c1cccnc1 (stereo not given)	none
Cc1cc(C)nc(SC2=CS(=O)(=O)c3ccccc32)n1	none | VATPase regulator inactive
O=C(CCn1cccc1)N1CCc2ccccc21	none
CCCC(=O)NCCCc1nc2ccccc2n1CC	none (no result: HDAC3 inh)
CN(C)N1C(N)=C(C#N)C(c2ccsc2)C2=C1CCCC2=O (stereo not given)	none
C(=C\c1nnc(-c2cccs2)o1)/c1ccccc1	V-ATPase pH 13 | VATPase regulator inactive
Cc1ccc(-c2nnc(NC(=O)c3ccco3)o2)c(C)c1	none (no result: HDAC3 inh)
Cc1ccsc1C(=O)OCC(=O)c1ccc[nH]1	none
CN(Cc1ccccc1)C(=O)c1ccc(NC(=O)Cc2cccc([N+](=O)[O-])c2)cc1	none
O=C(Oc1ccccc1Cl)c1ccccc1	V-ATPase pH 13 (no result: HDAC3 inh, MIN6 prolif) | VATPase regulator inactive
CSc1ccc(CN(C)C(=O)CNC(=O)CNS(=O)(=O)c2ccc(C)c(C)c2)cc1	none
CCC(=O)Nc1cc(-c2nn(C)c(=O)c3ccccc23)ccc1OC	none
O=C(c1cccnc1)N1CCN(Cc2cccc(F)c2)CC1	none
COc1ccc(/C=N/NC(=O)CCOc2ccccc2C)cc1OC	none
CCOC(=O)Cn1c(-c2ccccn2)nc2ccccc21	none | VATPase regulator inactive
CC(=O)N1CCCc2ccc(NS(=O)(=O)c3ccc(C)cc3)cc21	none
C=CCn1c(COc2cccc3ccc(C)nc23)nnc1SCC(=O)O	none
CC(CN1CCOCC1)OC(=O)Cc1ccc(Cl)cc1 (stereo not given)	V-ATPase pH 11.5 | VATPase regulator inactive
O=C(NCc1ccccc1)C1CCCN(C(=O)Nc2ccccc2)C1 (stereo not given)	none
COC(=O)c1ccc(NC(=O)c2snnc2-c2ccccc2)cc1	V-ATPase pH 8.2 | VATPase regulator inactive
C=CCOc1c(Br)cc(CNn2c(C)n[nH]c2=S)cc1OC	none
C=CCOc1ccc(CNn2c(C)n[nH]c2=S)cc1OC	V-ATPase pH 10.0 | VATPase regulator inactive
CC(CCc1ccccc1)C(=O)NO (stereo not given)	none
Cc1nc(NC(=O)c2c(-c3ccccc3Cl)noc2C)sc1C	V-ATPase pH 13 | VATPase regulator inactive
Cc1cc(C)n2nc(-c3sccc3-n3cccc3)cc2n1	none
COc1ccc(-c2nc3ccccc3c(=O)n2NC(=O)Cc2ccccc2)cc1	V-ATPase pH 9.8 | VATPase regulator inactive
COc1ccc(S(=O)(=O)NCC2CCCO2)cc1NC(=O)c1ccccc1 (stereo not given)	V-ATPase pH 7.5 | VATPase regulator inactive
O=C(CSC1=NCCS1)Nc1ccc(F)cc1	none (no result: DAGLB inh) | VATPase regulator inactive
COc1ccccc1N1CCN(C2CCCN(S(=O)(=O)c3ccc(C)cc3)C2)CC1 (stereo not given)	V-ATPase pH 10 (no result: HDAC3 inh) | VATPase regulator inactive
COc1cc(OC)cc(-c2c(-c3cccs3)c3cc(-c4ccc(CN5CCOCC5)cc4)ccc3n2C)c1	V-ATPase pH 7.8 | VATPase regulator inactive
COC(=O)Cn1c(O)c(N=NC(=O)CNC(=O)c2ccc3c(c2)OCCO3)c2ccccc21	none
O=C(c1cccnc1)N1CCN(Cc2ccc3ccccc3c2)CC1	V-ATPase pH 10 | VATPase regulator inactive
CN(C1CCCC1)C1CCN(C(=O)CNC(=O)/C=C/c2ccccc2)CC1	none
COC(=O)[C@H](CCSC)NC(=O)N1CCN(c2cccc(C(F)(F)F)c2)CC1	none
CC1CN(C(=O)CS(=O)(=O)Cc2ccccc2)CC(C)O1 (stereo not given)	none
COc1ccc(NC(=O)C2C3CCC(C3)C2C(=O)O)cc1OC (stereo not given)	none
CCOC(=O)Cn1c(C(C)=O)nc2ccccc21	none | VATPase regulator inactive
CCCCCCOC(=O)C[N+](C)(C)CCOC1CC2CCC1(C)C2(C)C (stereo not given)	V-ATPase pH 12 | VATPase regulator inactive
